# Experimental data from the supplement of paper PMC4022240.
# ± gives the standard deviation.
# T1: HaloTag-ATRX ADD domain (163-292)
# T1 chain: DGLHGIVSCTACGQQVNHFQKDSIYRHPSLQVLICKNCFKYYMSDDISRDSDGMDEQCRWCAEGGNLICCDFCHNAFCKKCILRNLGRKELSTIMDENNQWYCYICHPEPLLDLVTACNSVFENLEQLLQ
# Columns and labels:
# Assay in all cases: peptide microarray binding signal (635 nm), min-max normalized on array (fraction of array maximum); higher = stronger binding
# Conditions in all cases: peptide region: H3 1-13
# [1] = target: T1, HaloTag-ATRX ADD domain (163-292)
# Method: (§1)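 Histone 13-mer peptides were synthesized as cellulose conjugates with a C-terminal 20-atom PEG linker and printed in triplicate on nitrocellulose. The sequence given is the unmodified backbone; PTMs (Kme1/2/3, Kac, Sph/Tph, Rme/Rme2a/Rme2s, Rcit) are listed in the label and the 'peptide modifications' condition. Slides were probed at 4 °C for 1 h with biotin-labelled (HQ)5-HaloTag reader fusions (ATRX-ADD, ING2-PHD) then streptavidin-Alexa647, or with rabbit histone antibodies then anti-rabbit Alexa647. The mean 635 nm signal of the triplicate spots was scaled 0-1 between the lowest and highest values on each array.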
# [2] = target: HaloTag-ING2 PHD (mouse Ing2 200-280)
# Method: as §1
# [3] = target: anti-H3K4me3 antibody ab8580
# Method: as §1
# [4] = target: anti-H3K9me3 antibody ab8898
# Method: as §1
# [5] = peptide modifications: H3R8me1 H3K9me2, binder concentration: 1:2,000 dilution
# [6] = peptide modifications: H3R8me1 H3K9me2, binder concentration: 1:10,000 dilution
# [7] = peptide modifications: H3R8me2s H3K9ac, binder concentration: 1:2,000 dilution
# [8] = peptide modifications: H3R8me1, binder concentration: 1:2,000 dilution
# [9] = peptide modifications: H3R8me1, binder concentration: 1:10,000 dilution
# [10] = peptide modifications: H3R8me1 H3K9ac, binder concentration: 1:2,000 dilution
# [11] = peptide modifications: H3R8me1 H3K9ac, binder concentration: 1:10,000 dilution
# [12] = peptide modifications: H3T3ph H3K4me1, binder concentration: 1:2,000 dilution
# [13] = peptide modifications: H3T3ph H3K4me1, binder concentration: 1:10,000 dilution
# [14] = peptide modifications: H3R8me2a H3K9me1, binder concentration: 1:2,000 dilution
# [15] = peptide modifications: H3R8me2a H3K9me1, binder concentration: 1:10,000 dilution
# [16] = peptide modifications: H3R8me2s H3K9me3, binder concentration: 1:2,000 dilution
# [17] = peptide modifications: H3R8me2s H3K9me3, binder concentration: 1:10,000 dilution
# [18] = peptide modifications: H3R8cit H3K9me3, binder concentration: 1:2,000 dilution
# [19] = peptide modifications: H3R8cit H3K9me3, binder concentration: 1:10,000 dilution
# [20] = peptide modifications: H3T3ph H3K4ac, binder concentration: 1:2,000 dilution
# [21] = peptide modifications: H3T3ph H3K4ac, binder concentration: 1:10,000 dilution
# [22] = peptide modifications: H3R8me1 H3K9me1, binder concentration: 1:2,000 dilution
# [23] = peptide modifications: H3R8me1 H3K9me1, binder concentration: 1:10,000 dilution
binder,measurement,setting,value
ARTKQTARKSTGG [H3 1-13 A R T K Q T A Rme Kme2 S T G G],peptide microarray binding signal,"[1]; peptide modifications: H3R8me1 H3K9me2, binder concentration: 50 nM",0.0149 ± 0.00099
same,peptide microarray binding signal,"[1]; peptide modifications: H3R8me1 H3K9me2, binder concentration: 500 nM",0.0405 ± 0.00097
same,peptide microarray binding signal,"[2]; peptide modifications: H3R8me1 H3K9me2, binder concentration: 10 nM",0.0115 ± 0.00013
same,peptide microarray binding signal,"[2]; peptide modifications: H3R8me1 H3K9me2, binder concentration: 100 nM",0.0224 ± 0.00044
same,peptide microarray binding signal,[3]; [5],0.00179 ± 7.7e-05
same,peptide microarray binding signal,[3]; [6],0.00108 ± 5.7e-05
same,peptide microarray binding signal,[4]; [5],0.00208 ± 0.00038
same,peptide microarray binding signal,[4]; [6],0.0019 ± 6.5e-05
ARTKQTARKSTGG [H3 1-13 A R T K Q T A Rme2s Kac S T G G],peptide microarray binding signal,"[1]; peptide modifications: H3R8me2s H3K9ac, binder concentration: 500 nM",0.0059 ± 0.0002
same,peptide microarray binding signal,"[2]; peptide modifications: H3R8me2s H3K9ac, binder concentration: 100 nM",0.00574 ± 0.00031
same,peptide microarray binding signal,[3]; [7],0.00142 ± 6.5e-05
same,peptide microarray binding signal,[4]; [7],0.00243 ± 0.00046
ARTKQTARKSTGG [H3 1-13 A R T K Q T A Rme K S T G G],peptide microarray binding signal,"[1]; peptide modifications: H3R8me1, binder concentration: 50 nM",0.00875 ± 0.0009
same,peptide microarray binding signal,"[1]; peptide modifications: H3R8me1, binder concentration: 500 nM",0.0184 ± 0.00056
same,peptide microarray binding signal,"[2]; peptide modifications: H3R8me1, binder concentration: 10 nM",0.005013 ± 5e-05
same,peptide microarray binding signal,"[2]; peptide modifications: H3R8me1, binder concentration: 100 nM",0.0155 ± 0.0047
same,peptide microarray binding signal,[3]; [8],0.000717 ± 4.6e-05
same,peptide microarray binding signal,[3]; [9],0.000685 ± 2.6e-05
same,peptide microarray binding signal,[4]; [8],0.00071 ± 4.4e-05
same,peptide microarray binding signal,[4]; [9],0.000519 ± 5.6e-06
ARTKQTARKSTGG [H3 1-13 A R T K Q T A Rme Kac S T G G],peptide microarray binding signal,"[1]; peptide modifications: H3R8me1 H3K9ac, binder concentration: 50 nM",0.00721 ± 8e-05
same,peptide microarray binding signal,"[1]; peptide modifications: H3R8me1 H3K9ac, binder concentration: 500 nM",0.0187 ± 0.0017
same,peptide microarray binding signal,"[2]; peptide modifications: H3R8me1 H3K9ac, binder concentration: 10 nM",0.0141 ± 0.00051
same,peptide microarray binding signal,"[2]; peptide modifications: H3R8me1 H3K9ac, binder concentration: 100 nM",0.0352 ± 0.0065
same,peptide microarray binding signal,[3]; [10],0.00179 ± 0.00022
same,peptide microarray binding signal,[3]; [11],0.000628 ± 6.7e-06
same,peptide microarray binding signal,[4]; [10],0.00122 ± 4.2e-05
same,peptide microarray binding signal,[4]; [11],0.000807 ± 1.5e-05
ARTKQTARKSTGG [H3 1-13 A R Tph Kme Q T A R K S T G G],peptide microarray binding signal,"[1]; peptide modifications: H3T3ph H3K4me1, binder concentration: 50 nM",0.00492 ± 0.00024
same,peptide microarray binding signal,"[1]; peptide modifications: H3T3ph H3K4me1, binder concentration: 500 nM",0.0238 ± 0.013
same,peptide microarray binding signal,"[2]; peptide modifications: H3T3ph H3K4me1, binder concentration: 10 nM",0.00376 ± 0.00014
same,peptide microarray binding signal,"[2]; peptide modifications: H3T3ph H3K4me1, binder concentration: 100 nM",0.021 ± 0.002
same,peptide microarray binding signal,[3]; [12],0.021 ± 0.0064
same,peptide microarray binding signal,[3]; [13],0.00765 ± 0.0012
same,peptide microarray binding signal,[4]; [12],0.00298 ± 0.00034
same,peptide microarray binding signal,[4]; [13],0.0015 ± 5.1e-05
ARTKQTARKSTGG [H3 1-13 A R T K Q T A Rme2a Kme S T G G],peptide microarray binding signal,"[1]; peptide modifications: H3R8me2a H3K9me1, binder concentration: 50 nM",0.0352 ± 0.0011
same,peptide microarray binding signal,"[1]; peptide modifications: H3R8me2a H3K9me1, binder concentration: 500 nM",0.0882 ± 0.0059
same,peptide microarray binding signal,"[2]; peptide modifications: H3R8me2a H3K9me1, binder concentration: 10 nM",0.033 ± 0.0066
same,peptide microarray binding signal,"[2]; peptide modifications: H3R8me2a H3K9me1, binder concentration: 100 nM",0.0721 ± 0.0073
same,peptide microarray binding signal,[3]; [14],0.00366 ± 0.00063
same,peptide microarray binding signal,[3]; [15],0.00114 ± 3e-05
same,peptide microarray binding signal,[4]; [14],0.00186 ± 0.00023
same,peptide microarray binding signal,[4]; [15],0.00208 ± 7.7e-05
ARTKQTARKSTGG [H3 1-13 A R T K Q T A Rme2s Kme3 S T G G],peptide microarray binding signal,"[1]; peptide modifications: H3R8me2s H3K9me3, binder concentration: 50 nM",0.0211 ± 0.0011
same,peptide microarray binding signal,"[1]; peptide modifications: H3R8me2s H3K9me3, binder concentration: 500 nM",0.0455 ± 0.0027
same,peptide microarray binding signal,"[2]; peptide modifications: H3R8me2s H3K9me3, binder concentration: 10 nM",0.0394 ± 0.0041
same,peptide microarray binding signal,"[2]; peptide modifications: H3R8me2s H3K9me3, binder concentration: 100 nM",0.0568 ± 0.0048
same,peptide microarray binding signal,[3]; [16],0.0739 ± 0.0089
same,peptide microarray binding signal,[3]; [17],0.0587 ± 0.011
same,peptide microarray binding signal,[4]; [16],0.468 ± 0.023
same,peptide microarray binding signal,[4]; [17],0.396 ± 0.02
ARTKQTARKSTGG [H3 1-13 A R T K Q T A Rcit Kme3 S T G G],peptide microarray binding signal,"[1]; peptide modifications: H3R8cit H3K9me3, binder concentration: 50 nM",0.325 ± 0.047
same,peptide microarray binding signal,"[1]; peptide modifications: H3R8cit H3K9me3, binder concentration: 500 nM",0.387 ± 0.024
same,peptide microarray binding signal,"[2]; peptide modifications: H3R8cit H3K9me3, binder concentration: 10 nM",0.0423 ± 0.0029
same,peptide microarray binding signal,"[2]; peptide modifications: H3R8cit H3K9me3, binder concentration: 100 nM",0.055 ± 0.0029
same,peptide microarray binding signal,[3]; [18],0.0234 ± 0.008
same,peptide microarray binding signal,[3]; [19],0.0152 ± 0.0012
same,peptide microarray binding signal,[4]; [18],0.331 ± 0.019
same,peptide microarray binding signal,[4]; [19],0.296 ± 0.055
ARTKQTARKSTGG [H3 1-13 A R Tph Kac Q T A R K S T G G],peptide microarray binding signal,"[1]; peptide modifications: H3T3ph H3K4ac, binder concentration: 50 nM",0.00699 ± 0.00027
same,peptide microarray binding signal,"[1]; peptide modifications: H3T3ph H3K4ac, binder concentration: 500 nM",0.0189 ± 0.0052
same,peptide microarray binding signal,"[2]; peptide modifications: H3T3ph H3K4ac, binder concentration: 10 nM",0.01 ± 0.0027
same,peptide microarray binding signal,"[2]; peptide modifications: H3T3ph H3K4ac, binder concentration: 100 nM",0.024 ± 0.0049
same,peptide microarray binding signal,[3]; [20],0.00177 ± 0.0002
same,peptide microarray binding signal,[3]; [21],0.00325 ± 0.0004
same,peptide microarray binding signal,[4]; [20],0.00104 ± 0.00017
same,peptide microarray binding signal,[4]; [21],0.00156 ± 0.00017
ARTKQTARKSTGG [H3 1-13 A R T K Q T A Rme Kme S T G G],peptide microarray binding signal,"[1]; peptide modifications: H3R8me1 H3K9me1, binder concentration: 50 nM",0.0189 ± 0.0012
same,peptide microarray binding signal,"[1]; peptide modifications: H3R8me1 H3K9me1, binder concentration: 500 nM",0.0502 ± 0.0023
same,peptide microarray binding signal,"[2]; peptide modifications: H3R8me1 H3K9me1, binder concentration: 10 nM",0.0183 ± 0.0025
same,peptide microarray binding signal,"[2]; peptide modifications: H3R8me1 H3K9me1, binder concentration: 100 nM",0.0398 ± 0.0084
same,peptide microarray binding signal,[3]; [22],0.00206 ± 9e-05
same,peptide microarray binding signal,[3]; [23],0.00108 ± 5e-05
same,peptide microarray binding signal,[4]; [22],0.00319 ± 0.00084
same,peptide microarray binding signal,[4]; [23],0.00202 ± 3.2e-05
